Compound activity from PubChem BioAssay.
The entries come from a sample that favours hits as a whole.
Sm TGR inh: S. mansoni TGR enzyme inhibition; Q962Y6; purified TGR, DTNB reduction, TNB absorbance 405 nm; Potency, µM (highest dose often 114 µM), inactives show at the top dose activity change, negative = inhibition, actives largely listed as inhibitors; hit rate 3% among 360,000; AID 485364; also: potency is read from the fitted curve at half-maximal effect; % is scaled to controls: 0 for no effect and ±100 for the full control effect; nearly all actives have a fitted effect of over 60% in size
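TGR 20 nM + NADPH 100 uM (dispensed conc.), cpd preinc 15 min RT; start with NADPH (500 uM addition) then DTNB (15 mM addition). Kinetic TNB absorbance, 405 nm filter. Four-parameter Hill fit across titration.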
FBPA Giardia inh: inhibitors of Giardia lamblia fructose-1,6-bisphosphate aldolase; purified Giardia FBPA; hit rate 0.71% among 290,000; Potency, µM (titrated, usually from 59.6 µM), for the others: top-dose activity, negative = inhibition, actives largely listed as inhibitors; A8B2U2; also: potency is read from the fitted curve at half-maximal effect; % is scaled to controls: 0 for no effect and ±100 for the full control effect; nearly all actives have a fitted effect of over 55% in size
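40 nM FBPA preincubated 10 min at RT with compound (up to 57.5 uM final), then substrate plus GAPDH/TPI/NAD/arsenate coupling and diaphorase/resazurin added. Fluorescence read after 20 min at RT, 525/598 nm.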
LmPK inh: inhibitors of Leishmania mexicana pyruvate kinase; Q27686; purified LmPK, Kinase-Glo ATP luminescence, 1 h; hit rate 0.37% among 290,000; Potency, µM (series often up to 57.5 µM), inactives show top-dose activity change, negative = inhibition, actives largely listed as inhibitors; also: potency is read from the fitted curve at half-maximal effect; % is scaled to controls: 0 for no effect and ±100 for the full control effect
Target sequence (Q27686 whole entry, looked up): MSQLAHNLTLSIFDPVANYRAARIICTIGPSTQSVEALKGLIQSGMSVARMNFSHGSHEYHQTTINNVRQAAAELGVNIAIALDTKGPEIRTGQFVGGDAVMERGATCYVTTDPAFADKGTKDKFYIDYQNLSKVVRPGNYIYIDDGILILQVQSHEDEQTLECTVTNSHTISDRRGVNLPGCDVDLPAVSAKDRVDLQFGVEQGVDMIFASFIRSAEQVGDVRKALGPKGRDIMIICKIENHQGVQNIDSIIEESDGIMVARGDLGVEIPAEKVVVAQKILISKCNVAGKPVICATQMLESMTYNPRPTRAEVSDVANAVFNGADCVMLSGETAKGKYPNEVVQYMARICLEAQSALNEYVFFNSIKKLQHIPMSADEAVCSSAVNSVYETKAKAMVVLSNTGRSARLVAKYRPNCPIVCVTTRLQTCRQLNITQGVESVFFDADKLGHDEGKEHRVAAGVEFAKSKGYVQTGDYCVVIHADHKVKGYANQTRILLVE
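Purified LmPK (0.1 nM) with 0.5 mM PEP and 0.1 mM ADP in imidazole buffer pH 7.2 with MgCl2/KCl, 1 h at room temperature. ATP formed was read by luciferase luminescence and normalized to no-enzyme and uninhibited controls.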
CHX counter: affects cycloheximide protein synthesis inhibition readout, counter-screen; max response, %; cell reporter, cycloheximide protein synthesis inhibition counterscreen; hit rate 12% among 300,000; in the data active = max response mostly above about 13%, no sharp cut-off; inactive = mostly below about 14%; also: read at 38.3 µM for the half of the compounds with a filed dose; 0% is about no effect
Shiga inhibitor: Shiga toxin inhibition; Vero cells, Shiga toxin protein synthesis inhibition reporter; inhibition, % at 38.7 µM; hit rate 9.2% among 290,000; AID 2315; in the data active = inhibition mostly above about 28%, no sharp cut-off; inactive = mostly below about 43%; also: 0% is about no effect
Tb PYK inh: T. brucei pyruvate kinase inhibition. Q57TT1. hit rate 0.12% among 410,000. TbPYK enzyme, Kinase-Glo Plus ATP luminescence, 45 min. AID 624173. Potency, µM (titrated, usually from 76.8 µM), for inactives: top-dose activity, negative = inhibition, usual class: inhibitors; also: potency is read from the fitted curve at half-maximal effect; % is scaled to controls: 0 for no effect and ±100 for the full control effect; nearly all actives have a fitted effect of over 50% in size
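T. brucei PYK with substrate was exposed to pin-transferred compounds across a concentration series, then started with 130 uM ADP (final). After 45 min at room temperature, Kinase-Glo Plus luminescence was read, normalized and curve-fitted.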
An asterisk follows results filed as active; ? = inconclusive; . = not tested or not shown; [ ] = dose if it differs, or a comment. Unless noted, calls follow the shape of the dose curve; as a rule, active = well fitted curve in the direction sought with a large enough effect; inconclusive = small, poorly fitted or top-dose-only effect, or another doubt; inactive = no such curve, though single readings can be large; an effect the other way counts as inactive or inconclusive.

SMILES	Sm TGR inh	FBPA Giardia inh	LmPK inh	CHX counter	Shiga inhibitor	Tb PYK inh
COc1ccc(C=C(C#N)c2ccc(OC)cc2)cc1	.	.	.	.	.	2%
COc1ccc(/C=N/Nc2snc(SC)c2C#N)cc1OC	-15%	.	-18%	35*	98*	-2%
COCCSc1nnc(NC(=O)c2ccc3c(c2)OCO3)s1	-9%	-21%	-1%	13	17	1%
CN(C)CCN(C(=O)c1ccc2c(c1)CCCC2)c1nc2cc3c(cc2s1)OCCO3	0%	.	-10%	-3	-20	-2%
O=c1cc(-c2ccccc2)[nH]c2ccccc12	8%	4%	3%	-3	7	-5%
O=C(O)c1ccc(/C=N/NC(=O)c2cc3ccccc3cc2O)cc1	.	.	.	.	.	4%
COc1ccc2nc(SCC(=O)c3ccco3)[nH]c2c1	-7%	-21%	-24%	48*	63*	-8%
COc1ccccc1-c1nc(-c2ccc(Br)cc2)no1	17%[11.4 µM]	-1%	7%	30*	25	2%
CCOc1ccc(S(=O)(=O)N2CCCC(C(=O)N3CCN(c4ccccc4)CC3)C2)cc1 (stereo not drawn)	-14%	.	-1%	-2	-16	-4%
CCOC(=O)c1c(C)[nH]c(C)c1S(=O)(=O)N1CCCC(C(=O)N2CCN(c3cccc(C)c3C)CC2)C1 (stereo not drawn)	3%	.	.	.	.	-2%
CCC(C)C(=O)Nc1nnc(-c2cccs2)s1 (stereo not drawn)	4%	2%	3%	64*	59*	-10%
O=C(NC(=O)c1ccccc1)NC1(C(F)(F)F)OCCO1	1%	1%	-3%	48*	84*	.
CCN(CC)CCCNC(=O)/C=C/C(=O)O	2.5µM*	6%	4%	-3	-15	10%
Cc1ccc(NC(=O)CSc2ncc(-c3ccccc3)n2C(=O)c2ccccc2)cc1	12%	0%	1%	28*	100*	8%
O=c1[nH]cnc2scc(C3COc4ccccc4O3)c12 (stereo not drawn)	-5%	16%	2%	14*	-3	0%
O=C(c1ccc2oc(CCCc3ccccc3)nc2c1)N1CCCC1	-7%	.	-8%	63*	129*	1%
C[C@@H]1CN([C@@H](C)CO)C(=O)c2cc(-c3ccccc3F)cnc2O[C@H]1CN(C)Cc1cccc(F)c1	.	.	.	.	.	5%
CN1C(=O)NC(c2cccc(O)c2)C(C(=O)c2cccs2)C1(O)C(F)(F)F (stereo not drawn)	3.5µM*	10%	-1%	57*	85*	2%
C/C(=N\Nc1nnc(C)c(=O)[nH]1)C(=O)O	1%	3.5µM*	13%	1	7	-5%
Cn1c(OCc2ccco2)nc2c1c(=O)n(Cc1ccc(Cl)c(Cl)c1)c(=O)n2C	22µM*	8%	6%	-1	-2	-7%
COC(=O)c1ccc(COc2ccccc2[N+](=O)[O-])o1	-1%	3%	0%	45*	73*	3%
Cn1c(SCC(=O)NCc2ccco2)nnc1-c1ccccc1	?	2%	0%	1	-6	2%
Clc1ccc(-c2csc(N3CCCCCC3)n2)cc1	3%	1%	1%	22*	57	0%
CCOc1ccc(S(=O)(=O)NCCc2sc3nc(-c4ccc(C)cc4)nn3c2C)cc1	-12%	.	.	.	.	4%
CCCCN(Cc1ccc(C(=O)N[C@H](C(=O)O)C(C)C)cc1)C(=O)C(c1ccccc1)c1ccccc1	.	.	.	.	.	-3%
SMILES	Sm TGR inh	FBPA Giardia inh	LmPK inh	CHX counter	Shiga inhibitor	Tb PYK inh
COc1cccc(-c2cc(C(=O)Nc3ccccc3SC)no2)c1	2%	-2%	-6%	36*	35*	-4%
Nc1ccccc1-c1nc2ccccc2c(=O)o1	6%	6%	-8%	18*	29*	0%
NC(=O)[C@@H]1CCCN1C(=O)C(Cc1cnc[nH]1)NC(=O)C1CCC(=O)N1 (stereo partly drawn)	.	-2%	.	-1	22	.
Cc1cccc(NS(=O)(=O)c2cc(C(=O)N3CCCCCC3)ccc2C)c1	-2%	2%	4%	1	-12	-5%
CN1CCN(C(=O)c2cc(-c3cccc(Cl)c3)on2)CC1	0%	2%	-5%	34*	41	-3%
COC(=O)c1ccc(COn2nnc3ccccc32)cc1	-7%	-1%	-18%	39*	97*	-1%
CC(C)C(=O)Nc1nc2cc3c(cc2s1)OCO3	1%	-1%	-6%	26*	77*	0%
CC(C)C(=O)Nc1nc(-c2ccc([N+](=O)[O-])cc2)cs1	1%	-13%	1%	19	40	-3%
CS(=O)(=O)c1ncc(Cl)c(C(=O)N2CCN(c3cccc(Cl)c3)CC2)n1	3.5µM*	.	.	-16	-20	-3%
NC(=O)c1cc(S(=O)(=O)NCCc2ccc(Cl)cc2)cs1	1%	3%	2%	-3	-3	0%
CCC(=O)Nc1c(C(=O)Nc2cccc(OC)c2)oc2ccccc12	0%	-8%	2%	18*	37	-2%
COc1ccc(NC(=O)C2=CC(c3ccco3)=NS(=O)(=O)N2C)cc1	5%	1%	3%	17*	25	-6%
COc1ccc(/C=C/C(=O)N2CCCc3ccccc32)cc1	5%	1%	0%	52*	74*	-8%
O=C(O)/C=C\C(=O)NNC(=O)c1cc(-c2ccccc2)n[nH]1	22µM*	?	6%	11	0	-5%
Cc1ccc(C(=O)O[C@H](C(=O)O)[C@H](OC(=O)c2ccc(C)cc2)C(=O)O)cc1	-4%	6%	1%	-4	-9	-9%
CC1CCCC(C)N1/N=C/c1ccc(O)c(O)c1 (stereo not drawn)	?	?	?	1	17	-4%
CCOC(=O)C1=C(O)/C(=C\c2cccs2)N=C1C	-15%	-6%	5%	-1	-13	3%
COCCCNC(=O)Cn1nnc(-c2ccc(NC(=O)c3ccccc3OC)cc2)n1	3%	3%	-2%	6	20	-5%
CCN1C(C)=C(C(=O)OC)C(c2ccccc2)N2C(=O)[C@@]3(C(=O)OC)O[C@@]12C1C(=O)N(c2ccccc2)C(=O)C13 (stereo partly drawn)	.	1%[12.9 µM]	.	.	.	.
C=CCn1c(O)c(N=Nc2ccccc2[N+](=O)[O-])c2ccccc21	.	.	.	.	.	-1%
NNC(=O)CNC(=O)c1cccc(Br)c1	12%	4%	-1%	30	51	2%
